Holding throughout (assay): DAPPL (digital affinity profiling via proximity ligation, sequencing); 10 mM Tris-HCl pH 7.5, 50 mM NaCl, 1 mM DTT, 4% glycerol, room temperature, 30 min; GST-TFs on glutathione beads, 16-mer random dsDNA library, 0.1% formaldehyde crosslink after washing; high values mean tight binding
One assay concerns the target T1, FEV (Homo sapiens, UniProt Q99581 1-238).
T1 sequence: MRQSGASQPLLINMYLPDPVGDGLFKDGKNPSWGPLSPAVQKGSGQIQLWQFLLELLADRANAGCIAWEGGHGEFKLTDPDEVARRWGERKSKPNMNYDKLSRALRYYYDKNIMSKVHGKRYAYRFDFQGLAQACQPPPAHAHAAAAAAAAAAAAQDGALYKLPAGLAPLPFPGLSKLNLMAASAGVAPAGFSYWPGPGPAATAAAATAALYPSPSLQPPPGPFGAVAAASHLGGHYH
Particulars: protein: recombinant; tags: N-terminal GST; dsDNA, one strand shown. The procedure, abridged: (§1)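 Each value of binding signal is a hexamer's read frequency for a factor divided by the same hexamer's frequency in the tag-only sample. Barcoded, bead-captured GST fusions of human transcription factors made in yeast were pooled with that sample and incubated with 200 nmole of a random double-stranded 16-mer DNA library in Tris/NaCl/DTT/glycerol buffer at room temperature for 30 min. Washing, 0.1% formaldehyde crosslinking, proximity ligation, PCR and Illumina NextSeq500 sequencing followed.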

The next assay concerns the target ETV5 (Homo sapiens, UniProt P41161 1-510). Particulars: protein: recombinant; tags: N-terminal GST; dsDNA, one strand shown. The method, boiled down: as §1
The next assay has as its target HSF1 (Homo sapiens, UniProt Q00613 1-529). To be noted: protein: recombinant; tags: N-terminal GST; chain copies: 3; dsDNA, one strand shown. The method, boiled down: as §1
In another assay the target is T2, SPIC (Homo sapiens, UniProt Q8N5J4 1-248).
T2 sequence: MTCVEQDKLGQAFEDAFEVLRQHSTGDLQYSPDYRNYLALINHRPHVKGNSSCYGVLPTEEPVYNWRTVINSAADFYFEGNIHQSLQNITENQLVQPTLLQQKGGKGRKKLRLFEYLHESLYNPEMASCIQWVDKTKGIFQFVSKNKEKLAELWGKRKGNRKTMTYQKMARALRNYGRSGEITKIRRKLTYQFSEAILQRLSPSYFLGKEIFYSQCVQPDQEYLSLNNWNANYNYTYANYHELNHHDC
Particulars: protein: recombinant; tags: N-terminal GST; dsDNA, one strand shown. The method, boiled down:
as §1

In a further assay the target is ELF4 (Homo sapiens, UniProt Q99607 1-663). Particulars: protein: recombinant; tags: N-terminal GST; dsDNA, one strand shown. The procedure, abridged: as §1
In the next assay the target is T3, ELK4 (Homo sapiens, UniProt P28324-2 1-405).
T3 sequence: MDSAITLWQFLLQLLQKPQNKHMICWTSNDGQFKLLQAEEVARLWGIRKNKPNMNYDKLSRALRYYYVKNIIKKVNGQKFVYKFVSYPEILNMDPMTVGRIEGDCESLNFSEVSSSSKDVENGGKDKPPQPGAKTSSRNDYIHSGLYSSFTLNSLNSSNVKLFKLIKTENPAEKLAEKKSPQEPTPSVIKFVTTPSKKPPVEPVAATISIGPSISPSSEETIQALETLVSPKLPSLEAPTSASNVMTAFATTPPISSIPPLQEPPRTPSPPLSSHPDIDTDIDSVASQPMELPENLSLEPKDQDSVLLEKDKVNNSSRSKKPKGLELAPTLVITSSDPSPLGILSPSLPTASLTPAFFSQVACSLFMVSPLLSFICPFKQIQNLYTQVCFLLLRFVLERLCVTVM
To be noted: protein: recombinant; tags: N-terminal GST; dsDNA, one strand shown. The procedure, abridged:
as §1

The next assay addresses T4, ETV2 (Homo sapiens, UniProt O00321 1-342).
T4 sequence: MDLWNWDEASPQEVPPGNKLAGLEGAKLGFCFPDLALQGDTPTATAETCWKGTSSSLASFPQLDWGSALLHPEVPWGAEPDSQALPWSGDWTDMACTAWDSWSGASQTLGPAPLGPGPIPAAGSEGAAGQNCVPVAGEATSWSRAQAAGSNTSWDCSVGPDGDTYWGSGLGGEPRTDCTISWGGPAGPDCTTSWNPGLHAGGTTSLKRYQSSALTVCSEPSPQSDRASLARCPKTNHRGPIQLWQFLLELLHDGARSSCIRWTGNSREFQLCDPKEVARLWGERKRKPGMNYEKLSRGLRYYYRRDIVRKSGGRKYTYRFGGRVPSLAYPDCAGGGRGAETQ
Particulars: protein: recombinant; tags: N-terminal GST; dsDNA, one strand shown. The procedure, abridged: as §1

For another assay, the target named is T5, ELF3 (Homo sapiens, UniProt P78545 1-371).
T5 sequence: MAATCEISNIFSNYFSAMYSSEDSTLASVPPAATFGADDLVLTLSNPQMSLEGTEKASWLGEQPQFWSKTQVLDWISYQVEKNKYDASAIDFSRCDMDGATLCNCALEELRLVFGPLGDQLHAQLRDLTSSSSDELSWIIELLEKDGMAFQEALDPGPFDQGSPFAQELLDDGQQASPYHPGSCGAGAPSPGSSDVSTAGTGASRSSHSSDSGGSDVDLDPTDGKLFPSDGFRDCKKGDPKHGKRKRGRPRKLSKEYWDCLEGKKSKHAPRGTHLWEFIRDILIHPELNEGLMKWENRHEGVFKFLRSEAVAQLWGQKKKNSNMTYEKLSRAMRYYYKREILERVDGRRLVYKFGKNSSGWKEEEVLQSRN
Particulars: protein: recombinant; tags: N-terminal GST; dsDNA, one strand shown. The procedure, abridged:
as §1

A further assay concerns the target CRX (Homo sapiens, UniProt O43186 1-299). To be noted: protein: recombinant; tags: N-terminal GST; dsDNA, one strand shown. The procedure, abridged:
as §1

In a further assay the target is ETV1 (Homo sapiens, UniProt P50549 1-477). To be noted: protein: recombinant; tags: N-terminal GST; dsDNA, one strand shown. The procedure, abridged:
as §1

In a further assay the target is T6, ERF (Homo sapiens, UniProt P50548 1-548).
T6 sequence: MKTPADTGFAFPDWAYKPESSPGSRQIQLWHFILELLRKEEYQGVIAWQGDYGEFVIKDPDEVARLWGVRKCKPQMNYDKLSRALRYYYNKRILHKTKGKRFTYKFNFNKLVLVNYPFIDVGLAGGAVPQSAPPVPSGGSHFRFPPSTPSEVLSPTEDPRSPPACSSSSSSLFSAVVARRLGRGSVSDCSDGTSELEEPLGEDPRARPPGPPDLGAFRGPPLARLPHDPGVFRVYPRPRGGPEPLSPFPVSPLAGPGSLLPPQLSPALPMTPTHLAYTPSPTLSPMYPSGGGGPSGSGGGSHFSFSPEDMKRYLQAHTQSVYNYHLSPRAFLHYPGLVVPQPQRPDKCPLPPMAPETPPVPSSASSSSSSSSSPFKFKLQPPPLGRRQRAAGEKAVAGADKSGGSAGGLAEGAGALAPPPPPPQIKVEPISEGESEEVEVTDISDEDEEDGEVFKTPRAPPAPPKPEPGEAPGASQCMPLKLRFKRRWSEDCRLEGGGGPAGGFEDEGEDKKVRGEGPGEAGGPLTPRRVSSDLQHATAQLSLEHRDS
Particulars: protein: recombinant; tags: N-terminal GST; dsDNA, one strand shown. The procedure, abridged: as §1

A further assay deals with T7, ETV3L (Homo sapiens, UniProt Q6ZN32 1-361).
T7 sequence: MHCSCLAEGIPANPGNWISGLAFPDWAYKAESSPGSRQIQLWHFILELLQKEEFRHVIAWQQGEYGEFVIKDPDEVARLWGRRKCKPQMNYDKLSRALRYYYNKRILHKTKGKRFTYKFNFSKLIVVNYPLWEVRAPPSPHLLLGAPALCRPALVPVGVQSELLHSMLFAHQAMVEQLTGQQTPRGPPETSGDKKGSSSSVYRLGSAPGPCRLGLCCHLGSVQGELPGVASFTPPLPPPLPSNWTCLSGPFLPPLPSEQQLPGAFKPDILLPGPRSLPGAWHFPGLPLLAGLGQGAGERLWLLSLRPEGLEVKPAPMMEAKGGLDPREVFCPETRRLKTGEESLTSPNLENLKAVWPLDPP
Particulars: protein: recombinant; tags: N-terminal GST; dsDNA, one strand shown. The procedure, abridged:
as §1

The target of another assay is T8, ETS2 (Homo sapiens, UniProt P15036 1-469).
T8 sequence: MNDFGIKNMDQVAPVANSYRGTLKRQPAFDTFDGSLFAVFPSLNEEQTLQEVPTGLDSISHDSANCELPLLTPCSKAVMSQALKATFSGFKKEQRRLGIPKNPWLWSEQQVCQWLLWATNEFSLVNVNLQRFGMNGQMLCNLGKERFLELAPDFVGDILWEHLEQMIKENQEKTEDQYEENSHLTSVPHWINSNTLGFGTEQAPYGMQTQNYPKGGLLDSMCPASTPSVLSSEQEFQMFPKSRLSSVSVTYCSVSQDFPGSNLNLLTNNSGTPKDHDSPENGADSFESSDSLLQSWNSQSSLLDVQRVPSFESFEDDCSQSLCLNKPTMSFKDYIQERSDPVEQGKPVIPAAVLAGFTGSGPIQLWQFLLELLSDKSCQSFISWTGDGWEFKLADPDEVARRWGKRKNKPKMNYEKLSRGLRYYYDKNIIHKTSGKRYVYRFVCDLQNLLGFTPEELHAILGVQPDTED
Particulars: protein: recombinant; tags: N-terminal GST; dsDNA, one strand shown. The procedure, abridged:
as §1

The target in another assay is T9, SPDEF (Homo sapiens, UniProt O95238 1-335).
T9 sequence: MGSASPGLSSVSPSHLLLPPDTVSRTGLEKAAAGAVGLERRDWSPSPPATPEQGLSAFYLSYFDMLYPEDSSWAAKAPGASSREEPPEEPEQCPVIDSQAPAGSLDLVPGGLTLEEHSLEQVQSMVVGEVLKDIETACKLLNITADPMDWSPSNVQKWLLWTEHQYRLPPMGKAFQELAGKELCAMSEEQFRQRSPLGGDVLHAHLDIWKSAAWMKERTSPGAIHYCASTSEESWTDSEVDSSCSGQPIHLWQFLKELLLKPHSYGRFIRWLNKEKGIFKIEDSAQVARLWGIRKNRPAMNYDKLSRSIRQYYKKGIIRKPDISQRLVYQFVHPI
Particulars: protein: recombinant; tags: N-terminal GST; dsDNA, one strand shown. The method, boiled down: as §1

For the next assay, the target named is T10, ETV7 (Homo sapiens, UniProt Q9Y603 1-341).
T10 sequence: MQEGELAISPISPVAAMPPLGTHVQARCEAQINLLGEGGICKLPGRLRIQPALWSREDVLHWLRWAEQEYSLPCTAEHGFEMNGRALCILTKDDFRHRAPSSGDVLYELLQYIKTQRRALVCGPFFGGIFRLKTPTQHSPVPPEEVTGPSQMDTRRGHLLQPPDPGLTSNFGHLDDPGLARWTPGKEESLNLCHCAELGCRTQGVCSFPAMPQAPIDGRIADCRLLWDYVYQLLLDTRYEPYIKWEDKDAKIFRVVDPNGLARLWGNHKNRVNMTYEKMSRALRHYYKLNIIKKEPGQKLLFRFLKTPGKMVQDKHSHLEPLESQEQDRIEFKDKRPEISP
Particulars: protein: recombinant; tags: N-terminal GST; dsDNA, one strand shown. The procedure, abridged: as §1

The target in another assay is T11, ELF5 (Homo sapiens, UniProt Q9UKW6-2 1-255).
T11 sequence: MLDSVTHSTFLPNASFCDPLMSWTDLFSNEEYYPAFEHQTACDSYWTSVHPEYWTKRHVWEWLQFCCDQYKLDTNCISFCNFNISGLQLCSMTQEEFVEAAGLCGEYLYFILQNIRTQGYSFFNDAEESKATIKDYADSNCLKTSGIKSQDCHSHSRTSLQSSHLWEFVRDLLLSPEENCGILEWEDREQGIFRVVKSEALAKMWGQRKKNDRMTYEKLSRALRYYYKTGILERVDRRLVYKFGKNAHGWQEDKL
To be noted: protein: recombinant; tags: N-terminal GST; dsDNA, one strand shown. The procedure, abridged:
as §1

The target of another assay is T12, ETV3 (Homo sapiens, UniProt P41162-2 1-143).
T12 sequence: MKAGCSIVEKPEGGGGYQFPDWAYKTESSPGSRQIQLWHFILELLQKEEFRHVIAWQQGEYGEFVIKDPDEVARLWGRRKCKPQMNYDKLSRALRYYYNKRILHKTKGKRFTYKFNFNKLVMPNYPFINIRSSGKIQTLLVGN
To be noted: protein: recombinant; tags: N-terminal GST; dsDNA, one strand shown. The procedure, abridged: as §1

For the next assay, the target named is ETV6 (Homo sapiens, UniProt P41212 1-452). To be noted: protein: recombinant; tags: N-terminal GST; dsDNA, one strand shown. The method, boiled down:
as §1

ELF4, sequence (Q99607 whole entry): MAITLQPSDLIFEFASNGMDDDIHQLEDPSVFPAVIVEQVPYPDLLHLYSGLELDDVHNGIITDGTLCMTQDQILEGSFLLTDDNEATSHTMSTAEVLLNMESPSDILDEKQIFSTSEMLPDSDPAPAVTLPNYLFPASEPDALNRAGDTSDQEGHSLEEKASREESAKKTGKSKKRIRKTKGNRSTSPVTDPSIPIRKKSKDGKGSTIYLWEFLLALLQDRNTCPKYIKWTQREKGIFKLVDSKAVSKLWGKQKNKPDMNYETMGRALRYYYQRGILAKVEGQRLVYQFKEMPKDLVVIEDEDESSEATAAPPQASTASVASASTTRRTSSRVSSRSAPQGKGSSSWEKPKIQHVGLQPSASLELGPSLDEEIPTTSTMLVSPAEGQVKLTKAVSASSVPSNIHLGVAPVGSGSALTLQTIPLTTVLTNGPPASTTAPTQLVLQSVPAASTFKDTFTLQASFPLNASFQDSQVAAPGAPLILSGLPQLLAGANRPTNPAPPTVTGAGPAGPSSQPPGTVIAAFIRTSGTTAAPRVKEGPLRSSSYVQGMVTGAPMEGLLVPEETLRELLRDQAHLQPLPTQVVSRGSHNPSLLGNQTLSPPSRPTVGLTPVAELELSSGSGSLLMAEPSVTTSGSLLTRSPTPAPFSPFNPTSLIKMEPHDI
ETV5, sequence (P41161 whole entry): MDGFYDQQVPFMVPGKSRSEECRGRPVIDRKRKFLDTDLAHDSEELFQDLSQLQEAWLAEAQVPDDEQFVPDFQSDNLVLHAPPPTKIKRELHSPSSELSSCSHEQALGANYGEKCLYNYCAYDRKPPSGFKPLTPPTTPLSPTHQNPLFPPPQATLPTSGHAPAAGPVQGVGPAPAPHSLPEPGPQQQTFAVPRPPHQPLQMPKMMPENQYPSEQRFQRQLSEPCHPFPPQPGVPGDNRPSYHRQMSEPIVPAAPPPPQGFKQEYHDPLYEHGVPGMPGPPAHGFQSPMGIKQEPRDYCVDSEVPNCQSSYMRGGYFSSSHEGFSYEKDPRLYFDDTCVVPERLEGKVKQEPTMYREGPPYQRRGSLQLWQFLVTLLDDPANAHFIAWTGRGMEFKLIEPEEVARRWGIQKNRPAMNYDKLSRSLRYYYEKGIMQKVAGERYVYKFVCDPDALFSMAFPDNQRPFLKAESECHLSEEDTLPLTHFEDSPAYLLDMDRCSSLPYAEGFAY
ETV6, sequence (P41212 whole entry): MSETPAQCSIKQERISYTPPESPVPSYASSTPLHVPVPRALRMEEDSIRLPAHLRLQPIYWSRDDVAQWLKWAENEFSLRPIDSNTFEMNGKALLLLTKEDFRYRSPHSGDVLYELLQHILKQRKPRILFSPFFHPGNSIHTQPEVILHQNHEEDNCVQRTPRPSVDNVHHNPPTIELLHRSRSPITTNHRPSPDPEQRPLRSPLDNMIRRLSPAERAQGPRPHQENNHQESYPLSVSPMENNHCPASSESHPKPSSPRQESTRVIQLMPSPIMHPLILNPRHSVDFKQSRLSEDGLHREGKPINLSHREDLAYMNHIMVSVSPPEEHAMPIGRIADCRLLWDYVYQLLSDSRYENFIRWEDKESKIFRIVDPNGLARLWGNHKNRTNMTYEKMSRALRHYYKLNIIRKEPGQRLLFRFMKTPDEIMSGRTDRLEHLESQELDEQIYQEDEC
ETV1, sequence (P50549 whole entry): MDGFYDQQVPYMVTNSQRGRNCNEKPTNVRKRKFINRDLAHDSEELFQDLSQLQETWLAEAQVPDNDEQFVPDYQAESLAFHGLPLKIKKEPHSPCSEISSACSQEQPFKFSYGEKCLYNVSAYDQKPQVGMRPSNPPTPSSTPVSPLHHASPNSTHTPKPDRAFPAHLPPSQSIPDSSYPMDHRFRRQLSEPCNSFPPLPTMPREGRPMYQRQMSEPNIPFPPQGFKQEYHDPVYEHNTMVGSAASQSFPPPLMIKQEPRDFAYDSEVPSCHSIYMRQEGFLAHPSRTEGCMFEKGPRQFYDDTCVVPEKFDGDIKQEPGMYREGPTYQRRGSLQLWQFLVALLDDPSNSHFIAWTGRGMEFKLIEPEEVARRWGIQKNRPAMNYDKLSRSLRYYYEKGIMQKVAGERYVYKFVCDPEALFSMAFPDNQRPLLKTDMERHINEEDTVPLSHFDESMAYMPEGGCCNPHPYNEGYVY
CRX, sequence (O43186 whole entry): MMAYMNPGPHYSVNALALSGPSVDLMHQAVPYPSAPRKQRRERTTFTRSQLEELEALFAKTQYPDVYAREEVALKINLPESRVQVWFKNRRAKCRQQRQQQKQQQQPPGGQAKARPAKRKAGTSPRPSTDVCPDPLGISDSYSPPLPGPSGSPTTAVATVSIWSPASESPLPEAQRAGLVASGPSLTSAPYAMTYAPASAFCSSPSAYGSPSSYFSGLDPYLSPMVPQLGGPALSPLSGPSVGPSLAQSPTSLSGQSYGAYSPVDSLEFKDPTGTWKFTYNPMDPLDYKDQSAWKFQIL
HSF1, sequence (Q00613 whole entry): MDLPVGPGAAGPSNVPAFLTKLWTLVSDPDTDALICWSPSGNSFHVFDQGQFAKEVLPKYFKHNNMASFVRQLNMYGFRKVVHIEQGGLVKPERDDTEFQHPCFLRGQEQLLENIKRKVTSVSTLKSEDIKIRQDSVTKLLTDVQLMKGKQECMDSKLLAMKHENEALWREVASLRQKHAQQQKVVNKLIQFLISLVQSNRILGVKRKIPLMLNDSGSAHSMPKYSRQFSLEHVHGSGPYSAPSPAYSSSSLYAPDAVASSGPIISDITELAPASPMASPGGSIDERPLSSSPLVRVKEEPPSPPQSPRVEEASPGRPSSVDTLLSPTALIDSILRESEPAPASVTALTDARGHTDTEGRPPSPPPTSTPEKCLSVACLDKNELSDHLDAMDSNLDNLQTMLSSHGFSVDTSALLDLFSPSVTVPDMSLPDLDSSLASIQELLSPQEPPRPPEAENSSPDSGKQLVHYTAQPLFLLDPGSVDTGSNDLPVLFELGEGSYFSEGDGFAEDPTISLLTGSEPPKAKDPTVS

Regarding AGCTCC, the binding signal with FEV was 1.26 fold enrichment (6-mer frequency, TF over GST control); with ETV5, 1.29 fold enrichment (6-mer frequency, TF over GST control); with HSF1 it was 1.22 fold enrichment (6-mer frequency, TF over GST control); with SPIC, 1.26 fold enrichment (6-mer frequency, TF over GST control); in the assay with ELF4, 1.43 fold enrichment (6-mer frequency, TF over GST control); in the assay with ELK4, 1.16 fold enrichment (6-mer frequency, TF over GST control). Further, the binding signal in the assay with ETV2 was 1.35 fold enrichment (6-mer frequency, TF over GST control); with ELF3, 1.33 fold enrichment (6-mer frequency, TF over GST control); in the assay with CRX, 1.3 fold enrichment (6-mer frequency, TF over GST control); in the assay with ETV1 it was 1.29 fold enrichment (6-mer frequency, TF over GST control); with ERF, 1.24 fold enrichment (6-mer frequency, TF over GST control); with ETV3L, 1.25 fold enrichment (6-mer frequency, TF over GST control). In addition, the binding signal with ETS2 was 1.33 fold enrichment (6-mer frequency, TF over GST control); with SPDEF, 1.4 fold enrichment (6-mer frequency, TF over GST control); with ETV7 it was 1.17 fold enrichment (6-mer frequency, TF over GST control); in the assay with ELF5, 1.2 fold enrichment (6-mer frequency, TF over GST control); in the assay with ETV3, 1.22 fold enrichment (6-mer frequency, TF over GST control); with ETV6, 1.32 fold enrichment (6-mer frequency, TF over GST control).

These data come from paper PMC7862700, “An all-to-all approach to the identification of sequence-specific readers for epigenetic DNA modifications on cytosine”.
